Reference: ChEMBL document CHEMBL4513216, “Probing the Open Global Health Chemical Diversity Library for Multistage-Active Starting Points for Next-Generation Antimalarials” (ACS Infect Dis, 2020)
Hit rate of the full screen: of about 69,000 compounds, about 8,600 (12%) showed an effect of 50% or more. The list comes from a sample in which strong results are over-represented; it also holds similar structures and randomly drawn compounds.

test system: Plasmodium berghei; experiment: Screen against P. berghei liver stage (PbLuc), transformed with Luciferase, at 10uM; assay type: functional, HepG2; settings: tested at 10 uM

In order of rising INHIBITION:
1. Cc1ncc2c(n1)CCN(Cc1nc(Cc3ccccc3)no1)C2  -154%
2. Cc1cc(C)n(-c2ccc(N3CCC4(CC3)OCCO4)nc2)n1  -125%
3. Cn1nnc2c1CCN(Cc1ccco1)C2COCc1ccccc1 (stereo not drawn)  -48.4%
4. NC(=O)c1cncc(N2CCN(Cc3cccc4nsnc34)CC2)n1  -47.8%
5. COCCN1CCN(CC(=O)N(C)Cc2ccsc2)CC1C (stereo not drawn)  -39.2%
6. O=C(c1ccoc1)N1CCO[C@]2(CCC[C@H]2COCc2cccnc2)C1  -34.7%
7. COc1ccccc1OCCCc1cccc(C#N)n1  -34.1%
8. CC(C)c1ccc(-n2ncc(C(=O)N(C)C3CCN(C)CC3)c2N)cc1  -29%
9. CC(C)CC(=O)N1CCN(Cc2cc(-c3ccncc3)nn2C)CC1  -23.8%
10. COc1cccc(CN(C)C(=O)CN2CCN(c3nccn3C)CC2)c1  -20.6%
11. COc1ccc(CN2CCCN(c3cc(C(N)=O)ccn3)CC2)cc1  -18.7%
12. O=C(c1cnns1)N1CCN(Cc2ccc(F)cc2Cl)CC1  -18.2%
13. COCCN(Cc1ccco1)Cc1nc(-c2ccc(C)c(F)c2)no1  -16.7%
14. CN(C)C(=O)N1CCN(c2ccc3ccc(C(=O)NC4CC4)cn23)CC1  -14.7%
15. Cc1oncc1C(=O)N1CCC2(CC1)CN(S(C)(=O)=O)c1ccccc12  -13.4%
16. CCN(CC)c1ccc(C(=O)N2CCCC(n3cncn3)C2)cn1 (stereo not drawn)  -12.7%
17. Cc1nc(N2CCCC2)nc2c1CCN(C(=O)CC1CCCC1)CC2  -10.3%
18. CN(C)C(=O)Cn1cc(C(=O)NCCc2cccc(Cl)c2Cl)nn1  -8.4%
19. CN(CCCc1cnn(C)c1)C(=O)C1CCC(=O)N(C2CCCC2)C1 (stereo not drawn)  -7.85%
20. C[C@H]1C[C@H]2CN(S(=O)(=O)c3ccc(F)cc3)CC[C@H]2O1  -7.28%
21. O=C1CNc2ncnc(Nc3cnn(Cc4cccc(F)c4)c3)c2N1  -6.47%
22. COc1ccc(CC(=O)N2CC[C@@H]3NC(=O)CC[C@@H]32)cc1  -6.46%
23. O=C1C[C@H]2[C@@H](CCN2C(=O)c2ccoc2)N1CCN1CCOCC1  -6.23%
24. CCN1CCC2(CC1)CC(NCc1cccc(C)n1)c1ccccc1O2 (stereo not drawn)  -4.88%
25. Cc1cnc(CCNC(=O)C2CN(C(=O)Cc3ccc(F)cc3)C2)s1  -3.15%
26. CN(Cc1ccsc1)C(=O)CN1CCc2c(ncn2C)C1  -1.15%
27. COc1cccc(CC(=O)N2CC[C@@H]3NC(=O)CC[C@@H]32)c1  -0.554%
28. CC1COCCN1C(=O)Cc1cc(Cl)c2c(c1)OCCCO2 (stereo not drawn)  0.348%
29. CN1CCN(Cc2ccccc2Oc2cncc(C(N)=O)n2)CC1  4.82%
30. COc1cccc(CC(=O)N2CCCC(n3nc(C)cc3C)C2)c1 (stereo not drawn)  5.03%
31. CN(Cc1ccsc1)C(=O)CN1CCOC(Cn2cncn2)C1 (stereo not drawn)  5.7%
32. CC(=O)N1Cc2ccccc2OC2(CCN(C(=O)C3CCOC3)CC2)C1 (stereo not drawn)  6.26%
33. COc1ccccc1CNC(=O)C(C)N1CC(n2nc(C)cc2C)C1 (stereo not drawn)  6.27%
34. CN(C)CC1(O)CCCN(c2ccnc3c(C(F)(F)F)cccc23)C1 (stereo not drawn)  7.24%
35. Cc1csc(C(C)(C)NCC(=O)N(C)Cc2ccc(C)o2)n1  11.3%
36. NC(=O)C1CCN(C(=O)c2cccn2Cc2cccs2)C1 (stereo not drawn)  11.6%
37. Cc1cccc(SC2CCN(Cc3nc(CC4CC4)no3)CC2)c1  11.9%
38. COc1cccc(CN(C)C(=O)CN2CCN(CCO)CC2)c1  13.7%
39. CCOC(=O)c1c(NC(=O)CN2CCN(C(C)=O)CC2)sc2c1CCC2  14.2%
40. OC1(CN2CCC(Cc3ncccn3)CC2)CCCCC1  14.6%
41. Cc1ccc(CN(CCN(C)C)Cc2ccnn2C2CCCCO2)o1 (stereo not drawn)  15.5%
42. Cc1ccc(N2CCN(C(=O)C3CN(C)C(=O)N3)CC2=O)cc1 (stereo not drawn)  17.8%
43. Cc1cnc(C(=O)NCc2ccc3c(c2)CCCN3C)cn1  19.6%
44. COCCN1C[C@@H](C)[C@@]2(COCCN(C(=O)c3cccs3)C2)C1  20.1%
45. O=C(CC1CCC1)N1CCCC(CO)(CC2CC2)C1 (stereo not drawn)  22.1%
46. COCCNC(=O)c1cc(-n2cccc2)ccc1Cl  22.2%
47. Cc1ccc(N2CCC(NC(C)c3cccs3)CC2)nc1 (stereo not drawn)  22.9%
48. Cn1cncc1CNC1CC2(CCN(S(C)(=O)=O)CC2)c2ccccc21 (stereo not drawn)  23.1%
49. CC(C(=O)NCc1ccnc(N2CCN(C)CC2)c1)S(C)(=O)=O (stereo not drawn)  23.333%
50. Cc1cc(C)n(-c2ccc(N3CCCSCC3)nc2)n1  25.8%
51. O=C(NCCC1CCN(CC(F)(F)F)CC1)C1CCOC1 (stereo not drawn)  26.1%
52. COc1ccccc1CC(=O)N1CCCC(n2nc(C)cc2C)C1 (stereo not drawn)  27.1%
53. O=C(NC1CC2(CCN(CCO)CC2)c2ccccc21)c1ccsc1 (stereo not drawn)  27.5%
54. Cc1ccc(CN(C)C(=O)CN2CC(n3cccn3)C2)o1  28.4%
55. CN1CCc2nc(C3CCCN(S(=O)(=O)c4ccccc4)C3)ncc2C1 (stereo not drawn)  29.85%
56. COCCNC(=O)[C@H]1C[C@H]2OCC[C@H]2N(Cc2ccoc2)C1  31.1%
57. NC(=O)CN1CC2(CCC1=O)CCN(Cc1ccc(F)cc1Cl)CC2  31.7%
58. CCNC(=O)NC(c1ccc(C)cc1)c1cccc(S(C)(=O)=O)c1 (stereo not drawn)  31.7%
59. CCOC(=O)c1sc(NC(=O)CN2C(=O)CCC2=O)c(C#N)c1C  32.2%
60. Cc1cccc(N2CCN(Cc3nc(CC4CC4)no3)CC2)n1  32.7%
61. Cc1cc(C)n(C2CN(CC(=O)N(C)Cc3cnn(C)c3)C2)n1  32.9%
62. O=C1CNc2ncnc(Nc3cnn(Cc4ccccc4)c3)c2N1  34.6%
63. COc1cc(C(=O)NCc2ccc3c(c2)CCCN3C)cc(OC)c1Br  34.7%
64. COC(=O)c1cccc(C(=O)NCc2ccc3c(c2)CCCN3C)c1  34.7%
65. CCC(=O)NC(c1ccc(C)cc1)c1cccc(S(C)(=O)=O)c1 (stereo not drawn)  34.7%
66. Cc1c(S(=O)(=O)NCC(C)Cn2cc(Cl)cn2)cnn1C (stereo not drawn)  35.8%
67. CN1CCCc2cc(CNC(=O)c3ccc(-n4cnnc4)cc3)ccc21  37.4%
68. CCOC(=O)c1sc(NC(=O)C(C)C)c(C#N)c1C  38%
69. COc1ccc(CN2CC[C@H](NC(C)=O)[C@@H](O)CC2)c(F)c1  38.2%
70. c1cc(CN2CCC3(CCOCC3COCC3CC3)CC2)co1 (stereo not drawn)  38.3%
71. COCCc1noc(CN2CCCC2Cn2cccn2)n1 (stereo not drawn)  38.8%
72. Cc1cc(C)n(C2CN(CC(=O)N(C)Cc3ccco3)C2)n1  39.7%
73. COc1cccc(CNC(=O)C(C)N2CC(n3nc(C)cc3C)C2)c1 (stereo not drawn)  39.8%
74. COCc1cc(CNC(=O)c2cc(NC(C)=O)ccc2Cl)n[nH]1  40.6%
75. COc1ccc(F)cc1S(=O)(=O)NCCn1cnc(C)cc1=O  41.7%
76. Cc1ccc(O)c(C(=O)N2CCC3(CCCNC3)C2)c1 (stereo not drawn)  42.1%
77. Cc1nn(C)c(N2CCOCC2)c1CNCc1ccc(C(C)O)cc1 (stereo not drawn)  43.2%
78. NC(=O)c1ccnc(N2CCCC(CO)(Cc3ccc(F)cc3)C2)c1 (stereo not drawn)  43.5%
79. Cn1cncc1CNC1CC2(CCN(CC3CC3)CC2)c2ccccc21 (stereo not drawn)  45.2%
80. CS(=O)(=O)Cc1noc(CN2CCN(c3ccccc3Cl)CC2)n1  45.7%
81. COc1ccccc1OCCCc1cc(C#N)ccn1  45.7%
82. COCCN1CCC2(CC1)CC(NCc1ccc(C)s1)c1ccccc12 (stereo not drawn)  45.7%
83. CSc1ccc(-c2noc(CN(Cc3ccccc3)C(C)C)n2)cc1  46.1%
84. CCc1cc(N2CCC(Nc3ccc4nnc(C)n4n3)CC2)ncn1  46.4%
85. O=C(NC1CC2(CCN(CCO)CC2)c2ccccc21)c1ccncc1 (stereo not drawn)  49.7%
86. Cc1cc(C)n(-c2ccc(N3CCC(O)CC3)nc2)n1  50.5%
87. Clc1cccc2c1CCN(Cc1nc(CC3CC3)no1)C2  50.5%
88. Cc1cccc(CNC2CC3(CCN(CCO)CC3)c3ccccc32)n1 (stereo not drawn)  52.1%
89. Cc1ccc(C(NC(=O)C2CC2)c2cccc(S(C)(=O)=O)c2)cc1 (stereo not drawn)  52.5%
90. COc1cccc(CN(C)C(=O)CN2CC(n3nc(C)cc3C)C2)c1  53.7%
91. CN1CCCc2cc(CNC(=O)c3cc[n+]([O-])cc3)ccc21  53.9%
92. COCCN1CCC2(CC1)CC(NCc1cncn1C)c1ccccc12 (stereo not drawn)  54.1%
93. COc1cccc(OCCCc2cc(C#N)ccn2)c1  55.6%
94. Cc1ccc(CC(=O)N2CC[C@@H]3NC(=O)CC[C@@H]32)cc1  58.5%
95. Cc1ccc(N2CCC(Nc3ccc4nnc(C)n4n3)CC2)nc1  58.7%
96. Cc1ccc(CNC2CC3(CCN(CCO)CC3)c3ccccc32)s1 (stereo not drawn)  60.2%
97. COc1cccc(CN(C)C(=O)CN2CCN(c3nccs3)CC2)c1  60.4%
98. CN1CCCc2cc(CNC(=O)c3ccncc3)ccc21  63.9%
99. COCCN1CCN(CC(=O)N(C)Cc2ccsc2)CC1  65.7%
100. CSc1ccc(-c2noc(CN(CC(C)C)CC(C)C)n2)cc1  65.8%
101. O=C1CNc2ncnc(Nc3cnn(Cc4ccc(F)cc4)c3)c2N1  65.8%
102. NC(=O)c1cncc(N2CCN(Cc3ccc(F)cc3Cl)CC2)n1  69.3%
103. Cc1cc(C)n(C2CN(CC(=O)N(C)Cc3ccc(C)o3)C2)n1  71.9%
104. Cc1cc(C)n(C2CN(CC(=O)N(C)Cc3ccsc3)C2)n1  75.7%
105. NC(=O)c1ccc(N2CCN(Cc3ccc(F)cc3Cl)CC2)nn1  81.2%
106. CS(=O)(=O)Cc1noc(CN2CCc3c(Cl)cccc3C2)n1  82.5%
107. NC(=O)c1ccnc(N2CCN(Cc3ccc(F)cc3Cl)CC2)c1  83.2%
108. COc1ccccc1CN(C)C(=O)CN1CC(n2nc(C)cc2C)C1  89.4%
